In paper PMC8222333, “AsCas12a ultra nuclease facilitates the rapid generation of therapeutic cell medicines”:

Columns and labels:
Assay in all cases: Spec-seq (native PAGE EMSA with sequencing of bound and unbound); 25 mM Tris-HCl pH 7.4, 150 mM KCl, 5 mM MgCl2, 10% glycerol, 1 mM DTT, 40 ng/uL salmon sperm DNA; 400 nM Cas12a, 480 nM crRNA, 50 nM library, 37 C 1 h; native PAGE at room temperature; high values mean tight binding
Conditions in all cases: protein: recombinant
[1] = biological target: dAsCas12a S542R (Acidaminococcus sp., UniProt U2UMQ6 1-1307, S542R;D908A;E993A;D1235A)
[2] = biological target: d-enCas12a (Acidaminococcus sp., UniProt U2UMQ6 1-1307, E174R;S542R;K548R;D908A;E993A;D1235A)
[3] = biological target: d-enCas12a-Ultra (Acidaminococcus sp., UniProt U2UMQ6 1-1307, E174R;S542R;K548R;M537R;F870L;D908A;E993A;D1235A)
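Further: relative affinity from the bound to unbound sequence frequency ratio in Spec-seq.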

B1: TAAT (dsDNA)
DNA 1: GCTATCTAGTGCTCAGTACGCACTGTAATAGGAAACTTCTGGCAGGACCAGGTCATGAGATCGGAAGAGCACACGTCTGAACTCCAGTCA
DNA 2: TGACTGGAGTTCAGACGTGTGCTCTTCCGATCTCATGACCTGGTCCTGCCAGAAGTTTCCTATTACAGTGCGTACTGAGCACTAGATAGC
RNA: AAUUUCUACUCUUGUAGAUAGGAAACUUCUGGCAGGACC
Binder B1 has a binding signal [1] of -8.37 lnKA, a binding signal [2] of -5.67 lnKA and a binding signal [3] of -3.27 lnKA.

B2: TACA (dsDNA)
DNA 1: GCTATCTAGTGCTCAGTACGCACTGTACAAGGAAACTTCTGGCAGGACCAGGTCATGAGATCGGAAGAGCACACGTCTGAACTCCAGTCA
DNA 2: TGACTGGAGTTCAGACGTGTGCTCTTCCGATCTCATGACCTGGTCCTGCCAGAAGTTTCCTTGTACAGTGCGTACTGAGCACTAGATAGC
RNA: AAUUUCUACUCUUGUAGAUAGGAAACUUCUGGCAGGACC
B2 was tested, and the binding signal [1] was -7.41 lnKA, the binding signal [2] was -1.33 lnKA and the binding signal [3] was -0.355 lnKA.

B3: TACC (dsDNA)
DNA 1: GCTATCTAGTGCTCAGTACGCACTGTACCAGGAAACTTCTGGCAGGACCAGGTCATGAGATCGGAAGAGCACACGTCTGAACTCCAGTCA
DNA 2: TGACTGGAGTTCAGACGTGTGCTCTTCCGATCTCATGACCTGGTCCTGCCAGAAGTTTCCTGGTACAGTGCGTACTGAGCACTAGATAGC
RNA: AAUUUCUACUCUUGUAGAUAGGAAACUUCUGGCAGGACC
In the case of B3, the binding signal [1] is reported as -7.06 lnKA, the binding signal [2] is reported as -1.02 lnKA and the binding signal [3] is reported as -0.362 lnKA.

B4: TACG (dsDNA)
DNA 1: GCTATCTAGTGCTCAGTACGCACTGTACGAGGAAACTTCTGGCAGGACCAGGTCATGAGATCGGAAGAGCACACGTCTGAACTCCAGTCA
DNA 2: TGACTGGAGTTCAGACGTGTGCTCTTCCGATCTCATGACCTGGTCCTGCCAGAAGTTTCCTCGTACAGTGCGTACTGAGCACTAGATAGC
RNA: AAUUUCUACUCUUGUAGAUAGGAAACUUCUGGCAGGACC
In the case of B4, the binding signal [1] is reported as -7.71 lnKA, the binding signal [2] is reported as -3.12 lnKA and the binding signal [3] is reported as -0.852 lnKA.

B5: TAGC (dsDNA)
DNA 1: GCTATCTAGTGCTCAGTACGCACTGTAGCAGGAAACTTCTGGCAGGACCAGGTCATGAGATCGGAAGAGCACACGTCTGAACTCCAGTCA
DNA 2: TGACTGGAGTTCAGACGTGTGCTCTTCCGATCTCATGACCTGGTCCTGCCAGAAGTTTCCTGCTACAGTGCGTACTGAGCACTAGATAGC
RNA: AAUUUCUACUCUUGUAGAUAGGAAACUUCUGGCAGGACC
B5 gave a binding signal [1] of -8.4 lnKA, a binding signal [2] of -5.51 lnKA and a binding signal [3] of -3.07 lnKA.

B6: TAGG (dsDNA)
DNA 1: GCTATCTAGTGCTCAGTACGCACTGTAGGAGGAAACTTCTGGCAGGACCAGGTCATGAGATCGGAAGAGCACACGTCTGAACTCCAGTCA
DNA 2: TGACTGGAGTTCAGACGTGTGCTCTTCCGATCTCATGACCTGGTCCTGCCAGAAGTTTCCTCCTACAGTGCGTACTGAGCACTAGATAGC
RNA: AAUUUCUACUCUUGUAGAUAGGAAACUUCUGGCAGGACC
B6 gave a binding signal [1] of -8.66 lnKA, a binding signal [2] of -5.6 lnKA and a binding signal [3] of -3.37 lnKA.

B7: TAGT (dsDNA)
DNA 1: GCTATCTAGTGCTCAGTACGCACTGTAGTAGGAAACTTCTGGCAGGACCAGGTCATGAGATCGGAAGAGCACACGTCTGAACTCCAGTCA
DNA 2: TGACTGGAGTTCAGACGTGTGCTCTTCCGATCTCATGACCTGGTCCTGCCAGAAGTTTCCTACTACAGTGCGTACTGAGCACTAGATAGC
RNA: AAUUUCUACUCUUGUAGAUAGGAAACUUCUGGCAGGACC
B7 gave a binding signal [1] of -8.48 lnKA, a binding signal [2] of -5.67 lnKA and a binding signal [3] of -3.31 lnKA.

B8: TCAG (dsDNA)
DNA 1: GCTATCTAGTGCTCAGTACGCACTGTCAGAGGAAACTTCTGGCAGGACCAGGTCATGAGATCGGAAGAGCACACGTCTGAACTCCAGTCA
DNA 2: TGACTGGAGTTCAGACGTGTGCTCTTCCGATCTCATGACCTGGTCCTGCCAGAAGTTTCCTCTGACAGTGCGTACTGAGCACTAGATAGC
RNA: AAUUUCUACUCUUGUAGAUAGGAAACUUCUGGCAGGACC
B8 gave a binding signal [1] of -7.87 lnKA, a binding signal [2] of -5.78 lnKA and a binding signal [3] of -3.45 lnKA.

B9: TCAT (dsDNA)
DNA 1: GCTATCTAGTGCTCAGTACGCACTGTCATAGGAAACTTCTGGCAGGACCAGGTCATGAGATCGGAAGAGCACACGTCTGAACTCCAGTCA
DNA 2: TGACTGGAGTTCAGACGTGTGCTCTTCCGATCTCATGACCTGGTCCTGCCAGAAGTTTCCTATGACAGTGCGTACTGAGCACTAGATAGC
RNA: AAUUUCUACUCUUGUAGAUAGGAAACUUCUGGCAGGACC
B9 showed a binding signal [1] of -8.4 lnKA, a binding signal [2] of -5.72 lnKA and a binding signal [3] of -3.42 lnKA.
